The nature of test [1]: growth inhibition of DIPG glioma cells, dose response, cell-based, SU-DIPG-XIII, MIPE4.0, CellTiter-Glo, qHTS (AID 1347061; cut-off not given, nearly all actives have AC50 up to about 37 µM;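 further: cells exposed to compound for 48 hours before readout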). The note with it: SU-DIPG-XIII viability, CellTiter-Glo ATP luminescence. A general note: ATP-based viability assays read luminescence as a measure of living cells.
Test [2] is described as follows: growth inhibition of DIPG glioma cells, dose response, cell-based, JHH-DIPG-1, MIPE4.0, CellTiter-Glo, qHTS (AID 1347062; cut-off not given, nearly all actives have AC50 up to about 27 µM;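 on AC50: cells exposed to compound for two days before readout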). The following applies: JHH-DIPG-1 viability, CellTiter-Glo ATP luminescence.
Test [3] in a line: JHH-DIPG-1 glioma cell viability, MIPE5.0 library, CellTiter-Glo luminescence, qHTS (AID 1347067; cut-off not given, nearly all actives have AC50 up to about 26 µM;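 further: cells exposed to compound for 48 hours before readout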). The following applies: JHH-DIPG-1 glioma viability, CellTiter-Glo ATP luminescence.
The nature of test [4]: SU-DIPG-XXV glioma cell viability, MIPE5.0 library, qHTS (AID 1347068; cut-off not given, nearly all actives have IC50 up to about 30 µM). Background: qHTS replaces the single test concentration by a dilution series.
The nature of test [5]: viability loss in pontine glioma line – cell-based, SU-DIPG-XXV, MIPE5.0, CellTiter-Glo, qHTS, dose response (AID 1347065; cut-off not given, nearly all actives have AC50 up to about 26 µM;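 further: cells exposed to compound for 48 hours before ATP readout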). The following applies: CellTiter-Glo ATP luminescence.
Test [6] is described as follows: SU-DIPG-VI glioma cell viability, MIPE4.0 library, CellTiter-Glo luminescence, qHTS (AID 1347066; cut-off not given, nearly all actives have AC50 up to about 30 µM;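 further: cells exposed to compound for 48 hours before readout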). The following applies: CellTiter-Glo ATP luminescence.
Test [7] in a line: sensitizers of A549 cells to miR-34 induction, primary screen, imaging, A549 dox-inducible miR-34, nuclei and caspase counts (AID 1347080;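 active means compounds whose cell count with miR-34 switched on is under 0.7 times the count with it off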). The following applies: A549 miR-34 inducible, Hoechst nuclei count, 48 h.
Test [8] can be described thus: survival rescue of mitochondrial mutant cells in low glucose, primary screen, MELAS cybrids, Rieske KO mouse fibroblasts, CellTiter-Glo (AID 1508586;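 active means mean z-score across replicates of 1.96 or higher in either the MELAS or the Rieske mutant cell line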;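 further: z relative to plate mean and SD of compound and empty wells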).
The nature of test [9]: growth inhibition of DIPG glioma cells, dose response, cell-based, SU-DIPG-IV, MIPE4.0, CellTiter-Glo, qHTS (AID 1347063; cut-off not given, nearly all actives have AC50 up to about 30 µM;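 further: compound exposure lasted 48 hours before the viability readout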). The note with it: SU-DIPG-IV viability, CellTiter-Glo ATP luminescence.
Test [10] in a line: modifiers of HSF1 nuclear foci, imaging, Selleck Cancer Library (AID 1347162; in the data active means plate-normalised HSF1 focus index below about 0.46). The note with it: human cells, at 10 µM; SSMD: measured here: HSF1 foci SSMD mean; cell count: measured here: cell number; plate-normalised HSF1 focus index: stronger effect = lower value.
Test [11] can be described thus: ovarian cancer cell viability with rucaparib, profiling panel, oncology-focused library, rucaparib conditional (AID 1508598). The following applies: patient-derived ovarian cancer cells, CellTiter-Glo viability, 144 h, stronger effect = lower value.
[12] abbreviates: stronger effect = lower value, cell number ratio, induced over uninduced.
Setting [13] is: measured here: relative caspase fold change +Dox/-Dox.
The mark [14] stands for this setting: measured here: total cells with miR-34 induction, stronger effect = lower value.
Where [15] appears, read: measured here: total cells without miR-34 induction.
[16] abbreviates: MELAS cybrid survival, CellTiter-Glo 48 h, stronger effect = higher value.
[17] abbreviates: Rieske KO mouse fibroblast survival, CellTiter-Glo 72 h.

“And” between values parts separate entries of the source, which are not always exact repeats. Equal entries are not always repeated. Records with an inconclusive call do not appear. The source made the active and inactive calls.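 How the source made its calls, unless noted: active means normalized viability below 100% at a tested concentration; inactive means the rest.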

`COCCNCCCn1c(C(=O)CF)c(-c2ccc(C)cc2)c2c(N)ncnc21`: the molecule was called inactive in test [1], in test [2], in [3] and in test [4].

As for `O=C(N[C@@H](c1ccccc1)[C@@H]1CCCCN1)c1cccc(C(F)(F)F)c1Cl`, the outcome in test [1], in test [2], in [6] and in [4] was inactive. Further, the AC50 (in general, the concentration at which the activity in the assay is half-maximal) in [5] is 20.9 µM (active).

`NC(=O)c1noc([C@H](CCCC2CCCCC2)CC(=O)NO)n1`: the call in test [1], in test [6], in test [3] and in [4] was inactive. Further, in test [2], the AC50 is 23.5 µM (active).

With `CCCCCN(CCC12CC3CC(CC(C3)C1)C2)C(=O)NCCCc1ccncc1`, the molecule was classed as inactive in [1], in test [2] and in test [4]. The AC50 in [5] and in [6] was 20.9 µM (active) in each case.

With `CC1(C)OC2CC3C4CC(F)C5=CC(=O)C=CC5(C)C4C(O)CC3(C)[C@]2(C(=O)CO)O1` (some centres undefined), the molecule was classed as inactive in [1], in test [2] and in test [6].

In the case of `O=C(O)C1(Cc2cccc(Nc3nccs3)n2)CCC(Oc2cccc(Cl)c2F)CC1` (centres undefined), the call in [1], in [2], in test [6] and in test [4] was inactive. Further, the fold change is 1.01 (inactive) in [7] (setting [12]) and 0.491 in [7] (setting [13]). Moreover, the results for the cell count in [7] (setting [14]) and in [7] (setting [15]) were 3320 and 3280, respectively. Also, the z-score in test [8] (setting [16]) was -0.373 (inactive); in test [8] (setting [17]), 0.69.

For `CCCCc1ccc(NS(=O)(=O)c2ccc(C)c(C(=O)N3CCN(c4cccc(C)c4C)CC3)c2)cc1`, the molecule was called inactive in test [1] and in test [2]. The AC50 in test [6] was 23.5 µM (active).

In the case of `CCN1CCN(C(=O)N[C@H](C(=O)N[C@@H]2C(=O)N3C(C(=O)O)=C(CSc4nnnn4C)CS[C@@H]23)c2ccc(O)cc2)C(=O)C1=O`, the molecule was called inactive in test [1], in test [2] and in [6].

Consider `CC(C)OC(=O)C1=CN(C(=O)c2ccc(F)c(F)c2)CC(C)(C)c2c1[nH]c1ccccc21`, for which the molecule was called inactive in [1], in test [5], in test [6], in test [3] and in [4]. Also, in test [9], the AC50 was 26.4 µM (active). Further, the fold change is 0.997 (inactive) in test [7] (setting [12]) and 0.501 in test [7] (setting [13]). Also, the cell count is 7570 in [7] (setting [14]), 7590 in [7] (setting [15]) and 7100 in [10]. The same molecule registered an SSMD in [10] of 3.1. Further, in [10], the plate-normalised HSF1 focus index was 1.17 (inactive). Moreover, the z-score in test [8] (setting [16]) is -0.00254 (inactive); in [8] (setting [17]), 0.0698. Besides, the viability (in general, a read-out of living cells in per cent, often relative to untreated cells) was 123% (inactive) in test [11] (at 0.000305 µM, OCI-C5x cells, with rucaparib 10 µM, 100% = cells with rucaparib alone); 126% (inactive) in test [11] (at 0.000305 µM, OCI-C5x cells, without rucaparib); 115% (inactive) in test [11] (at 0.000305 µM, OCI-P5x cells, with rucaparib 20 µM, 100% = cells with rucaparib alone); 112% (inactive) in [11] (at 0.000305 µM, OCI-P5x cells, without rucaparib); 116% (inactive) in test [11] (at 0.00122 µM, OCI-C5x cells, with rucaparib 10 µM, 100% = cells with rucaparib alone); 130% (inactive) in [11] (at 0.00122 µM, OCI-C5x cells, without rucaparib). Further, the viability in [11] (at 0.00122 µM, OCI-P5x cells, with rucaparib 20 µM, 100% = cells with rucaparib alone) is 117% (inactive); in test [11] (at 0.00122 µM, OCI-P5x cells, without rucaparib), 110% (inactive); in [11] (at 0.00488 µM, OCI-C5x cells, with rucaparib 10 µM, 100% = cells with rucaparib alone), 128% (inactive); in test [11] (at 0.00488 µM, OCI-C5x cells, without rucaparib), 128% (inactive); in test [11] (at 0.00488 µM, OCI-P5x cells, with rucaparib 20 µM, 100% = cells with rucaparib alone), 111% (inactive); in test [11] (at 0.00488 µM, OCI-P5x cells, without rucaparib), 115% (inactive). The viability in test [11] (at 0.0195 µM, OCI-C5x cells, with rucaparib 10 µM, 100% = cells with rucaparib alone) was 108% (inactive); in [11] (at 0.0195 µM, OCI-C5x cells, without rucaparib), 126% (inactive); in [11] (at 0.0195 µM, OCI-P5x cells, with rucaparib 20 µM, 100% = cells with rucaparib alone) it was 118% (inactive); in test [11] (at 0.0195 µM, OCI-P5x cells, without rucaparib), 115% (inactive); in [11] (at 0.0781 µM, OCI-C5x cells, with rucaparib 10 µM, 100% = cells with rucaparib alone), 112% (inactive); in [11] (at 0.0781 µM, OCI-C5x cells, without rucaparib), 128% (inactive). The viability in test [11] (at 0.0781 µM, OCI-P5x cells, with rucaparib 20 µM, 100% = cells with rucaparib alone) was 115% (inactive); in test [11] (at 0.0781 µM, OCI-P5x cells, without rucaparib) it was 116% (inactive); in test [11] (at 0.313 µM, OCI-C5x cells, with rucaparib 10 µM, 100% = cells with rucaparib alone), 125% (inactive); in [11] (at 0.313 µM, OCI-C5x cells, without rucaparib), 131% (inactive); in test [11] (at 0.313 µM, OCI-P5x cells, with rucaparib 20 µM, 100% = cells with rucaparib alone), 113% (inactive); in test [11] (at 0.313 µM, OCI-P5x cells, without rucaparib), 114% (inactive). In addition, the viability was 114% (inactive) in [11] (at 1.25 µM, OCI-C5x cells, with rucaparib 10 µM, 100% = cells with rucaparib alone); 122% (inactive) in test [11] (at 1.25 µM, OCI-C5x cells, without rucaparib); 114% (inactive) in [11] (at 1.25 µM, OCI-P5x cells, with rucaparib 20 µM, 100% = cells with rucaparib alone); 106% (inactive) in test [11] (at 1.25 µM, OCI-P5x cells, without rucaparib); 125% (inactive) in test [11] (at 5 µM, OCI-C5x cells, with rucaparib 10 µM, 100% = cells with rucaparib alone); 118% (inactive) in [11] (at 5 µM, OCI-C5x cells, without rucaparib). For the same molecule, the viability in test [11] (at 5 µM, OCI-P5x cells, with rucaparib 20 µM, 100% = cells with rucaparib alone) is 114% (inactive); in [11] (at 5 µM, OCI-P5x cells, without rucaparib) it was 113% (inactive).

Regarding `Cc1ccc2c(c1)c1c(n2CCc2ccc(C)nc2)CCN(C)C1`, the outcome in test [1], in test [9] and in test [6] was inactive.

Regarding `Cc1cn2c(-c3cn[nH]c3)cnc2c(Nc2ccc(C(=O)N3CCNCC3)cc2F)n1`, the AC50 in test [1] was 23.5 µM (active); in test [6], 18.7 µM (active).

Turning to `O=C1C(CCC(O)c2ccc(F)cc2)C(c2ccc(O)cc2)N1c1ccc(F)cc1` (centres undefined), the outcome in [1], in test [2] and in [6] was inactive. Moreover, the fold change was 0.893 (inactive) and 0.906 (inactive) in test [7] (setting [12]); 1.57 and 0.763 in test [7] (setting [13]). For the same molecule, the cell count is 7660 and 7830 in test [7] (setting [14]); 8580 and 8640 in test [7] (setting [15]). Further, the z-score in test [8] (setting [16]) is -0.505 (inactive); in test [8] (setting [17]) it was -0.0457.
